# Assay results published in PubChem BioAssay.
# Several values for one entry are separate records, joined by “and”; a condition that tells them apart may be missing. Equal values may be shown once. Records with an inconclusive call do not appear. Activity calls are given as the source filed them.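 The calls were made as follows, unless noted: active = compounds whose cell count with miR-34 switched on is under 0.7 times the count with it off; inactive = the rest.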
# Tests used:
# [1] = sensitizers of A549 cells to miR-34 induction, primary screen, imaging, A549 dox-inducible miR-34, nuclei and caspase counts (AID 1347080); details: A549 miR-34 inducible, Hoechst nuclei count, 48 h
# [2] = inhibitors of Cryptococcus chitosan production, flow cytometry, Cibacron Brilliant Red staining (AID 1347148; call rule not given here;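 also: compound exposure lasted three days at 37 degrees C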); details: Cryptococcus neoformans chitosan, stronger effect = lower value; at 10 µM unless noted
# [3] = target: ATP-dependent translocase ABCB1 (Homo sapiens) (UniProt P08183); test: MDR1 (ABCB1) efflux transporter inhibition, cell-based (AID 377; in the data active = fluorescence slope change above about 50%); details: MDR1-expressing cells, fluorescent substrate accumulation slope; stronger effect = higher value; concentration not given here
# ATP-dependent translocase ABCB1 (Homo sapiens), sequence (P08183 whole entry, looked up): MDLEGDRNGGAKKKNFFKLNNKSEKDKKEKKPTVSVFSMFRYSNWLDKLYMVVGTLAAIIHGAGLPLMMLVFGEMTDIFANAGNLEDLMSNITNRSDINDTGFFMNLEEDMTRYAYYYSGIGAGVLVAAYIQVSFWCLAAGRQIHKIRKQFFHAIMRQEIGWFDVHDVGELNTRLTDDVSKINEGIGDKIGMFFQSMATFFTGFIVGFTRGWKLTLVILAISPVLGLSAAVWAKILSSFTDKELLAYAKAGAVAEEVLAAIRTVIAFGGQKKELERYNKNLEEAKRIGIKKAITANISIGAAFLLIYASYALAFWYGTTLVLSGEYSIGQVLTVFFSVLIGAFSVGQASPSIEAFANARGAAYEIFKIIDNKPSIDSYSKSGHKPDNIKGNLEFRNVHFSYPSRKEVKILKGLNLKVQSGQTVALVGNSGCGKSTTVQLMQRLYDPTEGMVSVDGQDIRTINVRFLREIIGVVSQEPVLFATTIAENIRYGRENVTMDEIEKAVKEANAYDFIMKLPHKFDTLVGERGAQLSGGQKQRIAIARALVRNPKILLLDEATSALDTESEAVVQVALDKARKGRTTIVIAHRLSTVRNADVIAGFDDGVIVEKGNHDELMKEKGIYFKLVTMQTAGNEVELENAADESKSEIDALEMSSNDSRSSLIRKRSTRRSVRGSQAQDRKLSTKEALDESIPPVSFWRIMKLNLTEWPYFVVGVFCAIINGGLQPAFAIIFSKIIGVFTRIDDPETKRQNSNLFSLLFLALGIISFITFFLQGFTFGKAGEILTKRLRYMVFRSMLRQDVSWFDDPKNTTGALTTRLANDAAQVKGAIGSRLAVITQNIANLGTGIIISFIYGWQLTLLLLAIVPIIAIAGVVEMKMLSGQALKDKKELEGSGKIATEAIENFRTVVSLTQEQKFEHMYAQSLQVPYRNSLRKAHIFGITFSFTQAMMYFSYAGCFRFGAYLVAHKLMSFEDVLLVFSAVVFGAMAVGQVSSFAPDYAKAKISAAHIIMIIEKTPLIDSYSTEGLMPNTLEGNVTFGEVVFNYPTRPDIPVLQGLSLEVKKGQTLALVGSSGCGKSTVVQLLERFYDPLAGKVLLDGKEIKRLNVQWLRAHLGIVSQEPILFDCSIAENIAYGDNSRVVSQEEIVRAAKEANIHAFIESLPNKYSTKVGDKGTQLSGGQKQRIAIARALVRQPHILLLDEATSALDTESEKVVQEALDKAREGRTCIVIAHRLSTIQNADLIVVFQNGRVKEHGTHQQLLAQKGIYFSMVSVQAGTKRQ
# [4] = liver-stage malaria parasite growth inhibition, primary screen, cell-based, HepG2, luciferase luminescence, HepG2 viability (AID 624349; in the data active = parasite load remaining mostly below about 12%, no sharp cut-off; inactive = mostly above about 10%;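 also: 100% = mean of DMSO negative control wells on the same plate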); details: P. berghei liver stage in HepG2, luciferase luminescence, concentration not given here; parasite load remaining: stronger effect = lower value; viability: measured here: HepG2 viability without parasites
# [5] = survival rescue of mitochondrial mutant cells in low glucose, primary screen, MELAS cybrids, Rieske KO mouse fibroblasts, CellTiter-Glo (AID 1508586;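 active = mean z-score across replicates of 1.96 or higher in either the MELAS or the Rieske mutant cell line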;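 also: z relative to plate mean and SD of compound and empty wells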)
# [6] = viability rescue of complex I mutant cybrids, primary screen, cell-based, galactose medium, ATP luminescence (AID 1645843;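 active = z-score of at least 1.8 in each of two replicates, scored against plate mean and spread of sample wells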;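 also: positive z means more ATP and so rescue of galactose-driven cybrid death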); details: complex I mutant cybrid cells, 72 h, stronger effect = higher value
# [7] = circadian clock period modulators, cell-based, LOPAC library, luminescence reporter (AID 2774; call rule not given here;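 also: values are relative to mean of DMSO wells on each plate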); details: circadian reporter cells, at 7 µM, actives lie on both sides
# [8] = test system: Hepatitis C virus NS3 helicase; test: HCV NS3 helicase inhibitors, primary screen, biochemical, fluorescence polarization, LOPAC1280 library (AID 687035; in the data active = inhibition above about 37%); details: Purified HCV NS3 helicase, Cy5-dT15 ssDNA binding fluorescence polarization; stronger effect = higher value; concentration not given here
# [9] = Cy5 fluorescence quenching or enhancement artefacts, artefact control for HCV NS3 helicase inhibitor project, biochemical, LOPAC1280 (AID 687037; call rule not given here); details: Cy5-DNA-NS3h complex fluorescence interference counterscreen
# [10] = phospholipid biosynthesis inhibitors in animal cells, primary screen, cell-based, LOPAC library, screen 4 (AID 1347384; call rule not given here); details: phospholipid biosynthesis inhibition screen, at 10 µM
# [11] = measured here: relative caspase fold change +Dox/-Dox
# [12] = measured here: total cells with miR-34 induction, stronger effect = lower value
# [13] = measured here: total cells without miR-34 induction
# [14] = stronger effect = lower value, cell number ratio, induced over uninduced
smiles,measurement,setting,value
C=C1[C@@H](C)[C@H]2[C@H](Cc3ccccc3)NC(=O)[C@]23OC(=O)/C=C/[C@H](O)CCC[C@@H](C)C/C=C/[C@H]3[C@@H]1O,fold change,[1]; stronger effect = lower value,1.14 (inactive)
same,fold change,[1]; [11],1.09
same,cell count,[1]; [12],1220
same,cell count,[1]; [13],1060
same,fold fluorescence,[2],6.64 [at 104.2 µM] (inactive)
CCCC[C@H]1C(=O)O[C@H](C)[C@H](NC(=O)c2cccc(NC=O)c2OC)C(=O)O[C@@H](C)[C@@H]1OC(=O)CC(C)C,fold change,[1]; stronger effect = lower value,1.28 (inactive)
same,fold change,[1]; [11],0.897
same,cell count,[1]; [12],869
same,cell count,[1]; [13],680
same,fold fluorescence,[2],6.91 [at 93.5 µM] (inactive)
COC[C@H]1OC(=O)c2coc3c2[C@@]1(C)C1=C(C3=O)[C@@H]2CCC(=O)[C@@]2(C)C[C@H]1OC(C)=O,fold change,[1]; stronger effect = lower value,0.997 (inactive)
same,fold change,[1]; [11],1.29
same,cell count,[1]; [12],1550
same,cell count,[1]; [13],1560
same,fold fluorescence,[2],5.16 [at 116.7 µM] (inactive)
CCCCCCCCCC(=O)OC[C@H](COP(=O)([O-])OCC[N+](C)(C)C)OC(=O)CCCCCCCCC,fold change,[1]; [14],0.907 (inactive)
same,fold change,[1]; [11],0.797
same,cell count,[1]; [12],5320
same,cell count,[1]; [13],5860
CCCCCc1cc(O)c2c(c1)OC(C)(C)[C@@H]1CCC(C(=O)O)=CC21 (stereo partly specified),fold change,[1]; stronger effect = lower value,0.953 (inactive)
same,fold change,[1]; [11],1.25
same,cell count,[1]; [12],5920
same,cell count,[1]; [13],6210
CCCCC/C=C\C/C=C\C/C=C\C/C=C\CCCC(=O)N[C@@H](C)C(=O)O,fold change,[1]; [14],0.941 (inactive)
same,fold change,[1]; [11],1.84
same,cell count,[1]; [12],5770
same,cell count,[1]; [13],6140
N#CC(C#N)=NNc1ccc(OC(F)(F)F)cc1,fold change,[1]; stronger effect = lower value,1.05 (inactive)
same,fold change,[1]; [11],0.834
same,cell count,[1]; [12],1180
same,cell count,[1]; [13],1130
same,fold fluorescence,[2],9.07 [at 196.7 µM] (inactive)
CCCCC/C=C\C/C=C\C/C=C\C/C=C\CCCC(=O)NCc1ccc(O)c(OC)c1,fold change,[1]; stronger effect = lower value,0.841 (inactive) and 1 (inactive)
same,fold change,[1]; [11],1.08 and 0.996
same,cell count,[1]; [12],2750 and 5480
same,cell count,[1]; [13],3270 and 5460
same,fold fluorescence,[2],5.97 [at 113.7 µM] (inactive)
c1cc(N2CCNCC2)c2cc[nH]c2c1,fold change,[1]; [14],0.865 (inactive)
same,fold change,[1]; [11],1.51
same,cell count,[1]; [12],4820
same,cell count,[1]; [13],5570
Cn1c2cccc(=O)c-2nc2ccccc21,fold change,[1]; [14],1.03 (inactive)
same,fold change,[1]; [11],0.698
same,cell count,[1]; [12],3390
same,cell count,[1]; [13],3310
C=C1[C@@H](C)[C@H]2[C@H](Cc3ccccc3)NC(=O)C23[C@H](OC(C)=O)/C=C/[C@](C)(O)C(=O)[C@@H](C)C/C=C/[C@H]3[C@@H]1O (stereo partly specified),fold change,[1]; [14],1.3 (inactive)
same,fold change,[1]; [11],0.464
same,cell count,[1]; [12],990
same,cell count,[1]; [13],762
CC[C@@]1(O)C(=O)OCc2c1cc1n(c2=O)-c2cc3ccccc3nc2C1,fold change,[1]; stronger effect = lower value,1.01 (inactive)
same,fold change,[1]; [11],0.79
same,cell count,[1]; [12],1320
same,cell count,[1]; [13],1300
CCCCC/C=C\C/C=C\C/C=C\C/C=C\CCCC(=O)NCCS(=O)(=O)O,fold change,[1]; [14],0.96 (inactive)
same,fold change,[1]; [11],1.07
same,cell count,[1]; [12],5500
same,cell count,[1]; [13],5730
N[C@H]1C[C@@H]1c1ccccc1,fluorescence slope change,[3],55% (active)
same,parasite load remaining,[4],52% (inactive) and 79.2% (inactive)
same,viability,[4],46.6% and 238%
same,fold change,[1]; stronger effect = lower value,0.858 (inactive)
same,fold change,[1]; [14],0.985 (inactive)
same,fold change,[1]; [11],1.15 and 1.49
same,cell count,[1]; [12],9050
same,cell count,[1]; [13],9180 and 10500
same,z-score,"[5]; MELAS cybrid survival, CellTiter-Glo 48 h, stronger effect = higher value",0.109 (inactive) and -0.281 (inactive)
same,z-score,"[5]; Rieske KO mouse fibroblast survival, CellTiter-Glo 72 h",-0.102 and -1.1
same,z-score,[6],0.92 (inactive)
CCCCCCC(=O)O[C@H]1CC[C@H]2[C@@H]3C[C@H](O)C4=CC(=O)CC[C@]4(C)[C@H]3CC[C@]12C,fold change,[1]; stronger effect = lower value,0.966 (inactive)
same,fold change,[1]; [11],1.11
same,cell count,[1]; [12],5330
same,cell count,[1]; [13],5520
O=C(NCCN1CCC2(CC1)C(=O)NCN2c1ccccc1)c1ccc2ccccc2c1,fold change,[1]; [14],0.966 (inactive)
same,fold change,[1]; [11],1.81
same,cell count,[1]; [12],5740
same,cell count,[1]; [13],5940
CCCCCCCCCCCCCCCCSP(=O)([O-])OCC[N+](C)(C)C,fold change,[1]; [14],0.933 (inactive)
same,fold change,[1]; [11],0.479
same,cell count,[1]; [12],5080
same,cell count,[1]; [13],5450
CCCC(=O)N[C@H]1CCOC1=O,fold change,[1]; [14],0.907 (inactive)
same,fold change,[1]; [11],0.504
same,cell count,[1]; [12],6040
same,cell count,[1]; [13],6650
CCCCCCC(=O)O[C@H]1CC[C@H]2[C@@H]3C[C@@H](O)C4=CC(=O)CC[C@]4(C)[C@H]3CC[C@]12C,fold change,[1]; stronger effect = lower value,0.966 (inactive)
same,fold change,[1]; [11],0.446
same,cell count,[1]; [12],5500
same,cell count,[1]; [13],5700
CN1C(=O)[C@]23CC4=CC=C[C@H](O)[C@H]4N2C(=O)[C@@]1(CO)SS3,fold change,[1]; stronger effect = lower value,0.901 (inactive)
same,fold change,[1]; [11],1.24
same,cell count,[1]; [12],657
same,cell count,[1]; [13],730
CCCCCCCC/C=C\CCCCCCCC(=O)Nc1ccccc1,fold change,[1]; [14],1.04 (inactive)
same,fold change,[1]; [11],0.81
same,cell count,[1]; [12],6190
same,cell count,[1]; [13],5950
CCCN(CCCN)N(O)N=O,fold change,[1]; [14],1.05 (inactive)
same,fold change,[1]; [11],0.825
same,cell count,[1]; [12],5850
same,cell count,[1]; [13],5540
CC(C)CC(NP(=O)(O)OC1OC(C)C(O)C(O)C1O)C(=O)NC(Cc1c[nH]c2ccccc12)C(=O)O (stereo unspecified),fold change,[1]; stronger effect = lower value,0.95 (inactive)
same,fold change,[1]; [11],0.289
same,cell count,[1]; [12],9030
same,cell count,[1]; [13],9510
CCCCCCCC/C=C\CCCCCCCC(=O)N[C@H](C)CO,fold change,[1]; [14],0.925 (inactive)
same,fold change,[1]; [11],1.87
same,cell count,[1]; [12],5120
same,cell count,[1]; [13],5540
C=C(C)[C@H]1O[C@H]2CC[C@@]3(C)[C@@](O)(CC[C@H]4[C@@H]5OC(C)(C)[C@H]6C[C@@H]7C(=C)Cc8c(Cl)cc9[nH]c(c5c9c8[C@@]76O)[C@@]43C)[C@]23O[C@@H]3[C@H]1O,fold change,[1]; stronger effect = lower value,1.28 (inactive)
same,fold change,[1]; [11],1.48
same,cell count,[1]; [12],1060
same,cell count,[1]; [13],826
CCCCC/C=C\C/C=C\C/C=C\C/C=C\CCCC(=O)N[C@@H](C)CO,fold change,[1]; [14],1.04 (inactive)
same,fold change,[1]; [11],0.734
same,cell count,[1]; [12],6190
same,cell count,[1]; [13],5940
same,fold fluorescence,[2],6.15 (inactive)
Clc1ccc(C2CC3CCC2N3)cn1 (stereo unspecified),fold change,[1]; stronger effect = lower value,0.945 (inactive)
same,fold change,[1]; [11],1.19
same,cell count,[1]; [12],6010
same,cell count,[1]; [13],6360
same,fold fluorescence,[2],4.32 [at 239.6 µM] (inactive)
CCNC(=O)[C@H]1O[C@@H](n2cnc3c(N)ncnc32)C(O)[C@H]1O (stereo partly specified),period change,[7],-0.025 h (inactive)
same,inhibition,[8],0% (inactive)
same,fluorescence ratio (interference),[9],1 (inactive)
same,fold change,[1]; stronger effect = lower value,1.03 (inactive)
same,fold change,[1]; [11],1.36
same,cell count,[1]; [12],9250
same,cell count,[1]; [13],8960
same,outcome,[10],inactive
same,z-score,[6],0.625 (inactive)
